Results filed as inconclusive are left out. Activity calls are given as the source filed them. Unless noted, the call rests on the fitted dose curve.
Experiments:
[1] = Nuclear factor erythroid 2-related factor 2/antioxidant responsive element (Nrf2/ARE) small molecule agonists: qHTS cell viability counter screen in human keratinocytes (AID 1919968; active means well fitted curve in the direction sought with a large enough effect in the repeat runs; an effect the other way counts as inactive or inconclusive; further: nearly all actives have a fitted effect of over 55% in size; further: potency means the concentration at half of the fitted maximal effect)
Method in brief: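 Parallel cytotoxicity read: KeratinoSens HaCaT cells, compound treatment 23 h, viability by CellTiter-Fluor fluorescence 1 h post-reagent.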

[2] = Nuclear factor erythroid 2-related factor 2/antioxidant responsive element (Nrf2/ARE) small molecule agonists: luciferase reporter gene qHTS assay in human keratinocytes (AID 1919969); further: nearly all actives have a fitted effect of over 35% in size; further: potency means the concentration at half of the fitted maximal effect
[3] = molecular target: Gonadotropin-releasing hormone receptor (Homo sapiens) (UniProt P30968); assay: Human gonadotropin-releasing hormone receptor (GnRHR) small molecule agonists, calcium flux assay in GnRHR-HEK293 cells (AID 1920063); further: nearly all actives have a fitted effect of over 35% in size
Chain of Gonadotropin-releasing hormone receptor (Homo sapiens) (P30968 whole entry, looked up): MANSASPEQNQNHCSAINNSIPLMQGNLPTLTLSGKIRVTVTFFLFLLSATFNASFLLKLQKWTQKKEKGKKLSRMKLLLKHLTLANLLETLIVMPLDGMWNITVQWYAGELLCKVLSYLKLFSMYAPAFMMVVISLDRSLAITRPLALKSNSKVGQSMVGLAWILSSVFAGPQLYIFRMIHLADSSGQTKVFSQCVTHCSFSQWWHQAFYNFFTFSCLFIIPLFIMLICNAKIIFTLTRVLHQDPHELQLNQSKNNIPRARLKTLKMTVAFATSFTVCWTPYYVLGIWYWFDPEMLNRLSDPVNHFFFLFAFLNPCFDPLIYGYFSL
Method in brief: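 Calcium flux, agonist mode, human GnRHR stably integrated in HEK293; dye 1 h at 37 C before compound; Ex/Em=480/540 kinetic read, 3 min; 15 concentrations, triplicate.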

[4] = molecular target: KiSS-1 receptor (Homo sapiens) (UniProt Q969F8); assay: Human kisspeptin (KISS1R) small molecule agonists, calcium flux assay in KISS1R-HEK293 cells (AID 1920064; active means well fitted curve in the direction sought with a large enough effect in the repeat runs; an effect the other way counts as inactive or inconclusive)
Chain of KiSS-1 receptor (Homo sapiens) (Q969F8 whole entry, looked up): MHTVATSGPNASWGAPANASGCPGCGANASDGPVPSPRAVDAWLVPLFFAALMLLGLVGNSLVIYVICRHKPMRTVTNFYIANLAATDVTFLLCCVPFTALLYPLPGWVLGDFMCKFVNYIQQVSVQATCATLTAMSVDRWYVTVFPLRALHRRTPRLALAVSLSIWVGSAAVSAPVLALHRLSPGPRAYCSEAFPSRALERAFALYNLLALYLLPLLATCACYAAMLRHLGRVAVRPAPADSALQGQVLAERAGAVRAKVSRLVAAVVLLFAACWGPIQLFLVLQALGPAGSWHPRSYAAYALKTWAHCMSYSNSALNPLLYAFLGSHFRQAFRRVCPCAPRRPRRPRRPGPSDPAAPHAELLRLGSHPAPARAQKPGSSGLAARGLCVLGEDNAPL
Method in brief: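 Triplicate 15-concentration series were applied to dye-loaded human KISS1R HEK293 cells, and agonist-evoked calcium fluorescence was captured for 3 min.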

[5] = G protein-coupled receptor (GPCR) small molecule agonists, calcium flux assay: HEK293 wild type cell line counter screen (AID 1920065)
Method in brief: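 Non-specific calcium responders were flagged by adding DMSO-dissolved compounds to dye-loaded cells and reading 480/540 nm fluorescence each second for 3 min; ATP served as positive control.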

[6] = p53 small molecule agonists, cell-based qHTS assay with human liver microsomes (AID 1963577);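 further: p53 response element beta-lactamase reporter cells with liver microsomes plus NADPH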
Method in brief: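 Reporter activation was measured by LiveBLAzer fluorescence intensity in p53RE-bla cells, which had been exposed to compounds for 16 h at 37 C alongside 0.5 mg/mL human liver microsomes and 0.5 mg/mL NADPH (final concentrations).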

[7] = p53 small molecule agonists, cell-based qHTS assay with rat liver microsomes (AID 1963578)
Method in brief: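 Compound in DMSO added to p53RE-bla cells 5 h post-plating; rat microsomes/NADPH 0.5 mg/mL final; 16 h, 37 C; LiveBLAzer 2 h RT.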

[8] = p53 small molecule agonists, cell-based qHTS assay with human liver microsomes: qHTS cell viability counter screen (AID 1963579); further: nearly all actives have a fitted effect of over 45% in size
Method in brief: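 HLM-supplemented (0.5 mg/mL final) and NADPH-supplemented (0.5 mg/mL final) p53RE-bla cultures, 4,000 cells per well, were dosed with compounds in DMSO for 16 h at 37 C; luminescent ATP detection (CellTiter-Glo, 30 min, room temperature) quantified surviving cells.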

[9] = p53 small molecule agonists, cell-based qHTS assay: qHTS cell viability counter screen (AID 1963581); further: nearly all actives have a fitted effect of over 45% in size
Method in brief: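 Multiplexed with the reporter read, a CellTiter-Glo step (30 min, room temperature) gauges ATP-based viability of HCT-116 p53RE-bla cells after 16 h compound incubation at 37 C.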

[10] = p53 small molecule agonists, cell-based qHTS assay (AID 1963582; active means well fitted activation curve with a large enough effect in the signal ratio in the repeat runs, not every such curve was filed as active; the % refers to the signal ratio)
Method in brief: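 Beta-lactamase reporter cells (p53RE-bla) treated with compounds for 16 h at 37 C; FRET substrate, 2 h, room temperature; fluorescence intensity.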

[11] = molecular target: 5-hydroxytryptamine receptor 2A (Homo sapiens) (UniProt P28223); assay: 5-hydroxytryptamine receptor 2A (HTR2A) small molecule antagonists, cell-based qHTS assay (AID 1963586); further: nearly all actives have a fitted effect of over 45% in size
Chain of 5-hydroxytryptamine receptor 2A (Homo sapiens) (P28223 whole entry, looked up): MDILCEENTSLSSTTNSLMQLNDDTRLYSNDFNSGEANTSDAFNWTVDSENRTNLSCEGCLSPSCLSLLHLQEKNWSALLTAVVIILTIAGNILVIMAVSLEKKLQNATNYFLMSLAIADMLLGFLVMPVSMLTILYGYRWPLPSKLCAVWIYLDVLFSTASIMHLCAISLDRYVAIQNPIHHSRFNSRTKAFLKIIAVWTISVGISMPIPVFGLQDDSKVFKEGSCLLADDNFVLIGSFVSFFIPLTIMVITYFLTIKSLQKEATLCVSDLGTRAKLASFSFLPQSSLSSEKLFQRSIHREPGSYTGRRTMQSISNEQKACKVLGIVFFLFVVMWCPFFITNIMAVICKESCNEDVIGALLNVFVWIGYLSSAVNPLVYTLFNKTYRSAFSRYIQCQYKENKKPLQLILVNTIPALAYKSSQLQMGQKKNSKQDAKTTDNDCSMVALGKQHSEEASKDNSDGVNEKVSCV
Method in brief: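 CHO cells stably expressing human HTR2A were plated for 18 h at 37 C, then loaded with calcium dye for 1 h. Compounds were preincubated 5 min at room temperature before DOI (4 nM solution) was added. Kinetic fluorescence was read for 3 min.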

[12] = molecular target: 5-hydroxytryptamine receptor 2A (Homo sapiens) (UniProt P28223); assay: 5-hydroxytryptamine receptor 2A (HTR2A) small molecule agonists, cell-based qHTS assay (AID 1963587); further: nearly all actives have a fitted effect of over 30% in size
Method in brief: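 Kinetic calcium-flux fluorescence (2 min, 1 sec intervals) after compound addition in agonist mode. HTR2A-CHO cells were cultured 18 h, then dye-loaded 1 h at 37 C.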

[13] = molecular target: Muscarinic acetylcholine receptor M1 (Homo sapiens) (UniProt P11229); assay: Cholinergic receptor muscarinic 1 (CHRM1) small molecule antagonists, cell-based qHTS assay (AID 1963588); further: nearly all actives have a fitted effect of over 40% in size
Chain of Muscarinic acetylcholine receptor M1 (Homo sapiens) (P11229 whole entry, looked up): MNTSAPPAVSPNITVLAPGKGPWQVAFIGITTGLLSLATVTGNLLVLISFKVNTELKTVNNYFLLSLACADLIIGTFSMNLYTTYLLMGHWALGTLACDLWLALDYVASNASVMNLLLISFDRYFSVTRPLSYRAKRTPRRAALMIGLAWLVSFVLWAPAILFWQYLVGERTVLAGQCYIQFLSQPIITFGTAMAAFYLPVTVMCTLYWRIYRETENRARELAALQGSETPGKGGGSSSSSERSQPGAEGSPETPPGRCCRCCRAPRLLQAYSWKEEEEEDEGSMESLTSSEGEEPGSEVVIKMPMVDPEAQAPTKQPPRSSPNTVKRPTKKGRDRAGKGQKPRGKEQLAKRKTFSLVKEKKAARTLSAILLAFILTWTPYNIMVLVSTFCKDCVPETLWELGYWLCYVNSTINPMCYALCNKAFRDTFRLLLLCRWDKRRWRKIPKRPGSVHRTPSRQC
Method in brief: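 Compounds were tested at 15 concentrations in three independent runs. Dye-loaded CHRM1-CHO cells were exposed 5 min at room temperature before stimulation by acetylcholine added at 50nM. Intracellular calcium was read kinetically on FDSS for 3 min.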

[14] = molecular target: Muscarinic acetylcholine receptor M1 (Homo sapiens) (UniProt P11229); assay: Cholinergic receptor muscarinic 1 (CHRM1) small molecule agonists, cell-based qHTS assay (AID 1963589); further: nearly all actives have a fitted effect of over 35% in size
Method in brief: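 qHTS, 15-point titration, 3 independent runs: compounds pin-transferred onto dye-loaded CHRM1-CHO cells (human M1), calcium fluorescence followed every second to detect agonism.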

[15] = cAMP Responsive Elements (CRE) small molecule agonists, cell-based qHTS assay (AID 1963590)
Method in brief: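 Quantitative HTS for CRE agonists: HEK 293T CRE-bla cells, overnight plating, 3 h compound incubation at 37 C/5% CO2, then 2 h room-temperature LiveBLAzer B/G FRET substrate loading.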

[16] = cAMP Responsive Elements (CRE) small molecule antagonists, cell-based qHTS assay (AID 1963591; active means well fitted inhibition curve with a large enough effect in the signal ratio in the repeat runs, not every such curve was filed as active; the % refers to the signal ratio)
Method in brief: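 Fluorescence intensity from cleaved LiveBLAzer B/G substrate (2 h, room temperature) quantified CRE-bla activity in HEK 293T cells exposed 3 h to compound with 0.25 uM final NKH477.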

[17] = molecular target: Beta-2 adrenergic receptor (Homo sapiens) (UniProt P07550); assay: Adrenergic beta2 receptor (ADRB2) small molecule antagonists, cell-based qHTS assay (AID 1963592); further: series mostly up to about 92 µM; nearly all actives have a fitted effect of over 50% in size
Chain of Beta-2 adrenergic receptor (Homo sapiens) (P07550 whole entry, looked up): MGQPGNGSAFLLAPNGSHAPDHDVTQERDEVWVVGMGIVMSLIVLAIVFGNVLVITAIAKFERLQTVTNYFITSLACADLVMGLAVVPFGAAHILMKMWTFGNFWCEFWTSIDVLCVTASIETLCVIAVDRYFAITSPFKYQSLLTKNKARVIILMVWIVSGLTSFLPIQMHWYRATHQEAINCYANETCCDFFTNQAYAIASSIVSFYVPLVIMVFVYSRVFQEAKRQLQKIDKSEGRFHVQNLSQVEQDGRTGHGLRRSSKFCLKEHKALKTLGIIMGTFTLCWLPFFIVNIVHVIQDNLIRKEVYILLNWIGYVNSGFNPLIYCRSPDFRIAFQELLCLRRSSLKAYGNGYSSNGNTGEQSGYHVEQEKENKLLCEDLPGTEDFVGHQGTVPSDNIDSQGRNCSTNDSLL
Method in brief: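 Assay format: CHO-ADRB2 cells, 18-20hr seeding at 37C/5% CO2, then compound plus 1nM isoproterenol agonist mix for 0.5hr RT. Homogeneous time-resolved fluorescence cAMP detection after 1hr, expressed as 665/615 nm ratio.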

[18] = molecular target: Beta-2 adrenergic receptor (Homo sapiens) (UniProt P07550); assay: Adrenergic beta2 receptor (ADRB2) small molecule agonists, cell-based qHTS assay (AID 1963593);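 further: CHO cells stably overexpressing human ADRB2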
Method in brief: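 CHO cells stably over-expressing ADRB2 were plated overnight at 37C, then dosed with compounds plus a stimulation mix containing 100uM IBMX and 25uM Ro-20-1724 for 0.5hr at room temperature. cAMP was measured by HTRF competition, 1hr.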

[19] = molecular target: D(2) dopamine receptor (Homo sapiens) (UniProt P14416); assay: Dopamine D2 receptor (DRD2) small molecule agonists, cell-based qHTS assay (AID 1963594); further: nearly all actives have a fitted effect of over 35% in size
Chain of D(2) dopamine receptor (Homo sapiens) (P14416 whole entry, looked up): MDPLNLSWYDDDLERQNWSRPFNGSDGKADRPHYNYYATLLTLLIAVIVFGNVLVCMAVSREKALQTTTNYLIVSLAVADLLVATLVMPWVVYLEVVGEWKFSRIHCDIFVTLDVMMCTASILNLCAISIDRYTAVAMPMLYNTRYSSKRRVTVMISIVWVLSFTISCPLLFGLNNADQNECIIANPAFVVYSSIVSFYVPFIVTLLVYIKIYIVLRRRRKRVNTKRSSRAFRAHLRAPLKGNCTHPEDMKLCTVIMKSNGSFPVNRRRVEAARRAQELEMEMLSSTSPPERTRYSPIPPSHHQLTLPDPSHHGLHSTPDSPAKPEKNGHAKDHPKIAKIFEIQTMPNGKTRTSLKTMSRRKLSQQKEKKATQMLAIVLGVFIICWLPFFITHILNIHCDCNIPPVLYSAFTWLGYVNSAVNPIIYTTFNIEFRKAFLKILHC
Method in brief: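 cAMP accumulation in DRD2-HEK293 cells measured by HTRF after 1 h detection; compounds added 10 min before NKH477 (200nM […]) forskolin-analogue stimulation, 30 min at room temperature, with Ro20-1724 present at 0.1 mM final.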

[20] = molecular target: D(2) dopamine receptor (Homo sapiens) (UniProt P14416); assay: Dopamine D2 receptor (DRD2) small molecule antagonists, cell-based qHTS assay (AID 1963595; active means well fitted inhibition curve with a large enough effect in the signal ratio in the repeat runs, with a control signal flat; the % refers to the signal ratio)
Method in brief: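 Antagonist mode in DRD2-HEK293 cells: after compound addition with 0.1 mM Ro20-1724, cells received quinpirole (12 nM) and NKH477 (200 nM) for 30 min at room temperature; HTRF cAMP read after 1 h detection.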
On the % scale 0 is the no-effect control and ±100 the full control effect.

CC(=O)C(C)=O
inactive: Potency [1] | Potency [2] | Potency [3] | outcome [4] | outcome [5] | Potency [6] | Potency [7] | Potency [8] | Potency [9] | Potency [10] | Potency [11] | Potency [12] | Potency [13] | Potency [14] | Potency [15] | Potency [16] | Potency [17] | Potency [18] | Potency [19] | Potency [20]

CCCCNc1ccc(NCCCC)c2c1C(=O)c1ccccc1C2=O
inactive: activity change, negative = cytotoxicity [1] -4.75% [at 19 µM] | activity, positive = activation [2] 14.7% [at 19 µM] | activity change [3] -0.141% [at 11.8 µM, stronger effect = higher value] | activation [4] -3.45% [at 15.8 µM] | activation [5] 0.174% [at 11.8 µM] | activation [6] 5.72% [at 13.5 µM] | activation [7] 1.5% [at 13.6 µM] | activity change, negative = cytotoxicity [8] -5.72% [at 13.5 µM] | activity change, negative = cytotoxicity [9] -1.83% [at 13.5 µM] | activation [10] 7.46% [at 13.5 µM] | activity, negative = inhibition [11] -10.8% [at 12.7 µM] | activation [12] -0.354% [at 15.9 µM] | activity, negative = inhibition [13] 4.22% [at 12.6 µM] | activation [14] -0.373% [at 15.8 µM] | activation [15] -1.16% [at 19 µM] | activity change, negative = inhibition [16] -1.01% [at 18.9 µM] | activity change, negative = inhibition [17] 1.56% [at 19 µM] | activation [19] 6.31% [at 19 µM] | activity change, negative = inhibition [20] -5.82% [at 18.9 µM]

CC(CC(C#N)(c1ccccc1)C(C)C)N(C)C (stereo not given)
inactive: Potency [1] | Potency [2] | Potency [3] | outcome [4] | outcome [5] | Potency [6] | Potency [7] | Potency [8] | Potency [9] | Potency [10] | Potency [11] | Potency [12] | Potency [14] | Potency [15] | Potency [16] | Potency [17] | Potency [18] | Potency [19] | Potency [20]

CC(C)=NNC(N)=S
inactive: Potency [3] | outcome [4] | outcome [5] | Potency [6] | Potency [7] | Potency [8] | Potency [9] | Potency [10] | Potency [11] | Potency [12] | Potency [13] | Potency [14] | Potency [16] | Potency [17] | Potency [18] | Potency [19] | Potency [20]
active: Potency [1] 30.6 µM | Potency [2] 15.4 µM

O=C(O)c1cc(Cl)cc(Cl)c1
inactive: Potency [1] | Potency [2] | Potency [3] | outcome [4] | outcome [5] | Potency [6] | Potency [7] | Potency [8] | Potency [9] | Potency [10] | Potency [11] | Potency [12] | Potency [14] | Potency [17] | Potency [19] | Potency [20]

CCC(=O)Oc1ccc2c(c1)CC[C@@H]1[C@@H]2CC[C@@]2(C)[C@H]1C[C@@H](OC(=O)CC)[C@@H]2OC(=O)CC
inactive: Potency [1] | Potency [2] | Potency [3] | outcome [4] | outcome [5] | Potency [6] | Potency [7] | Potency [8] | Potency [9] | Potency [10] | Potency [11] | Potency [12] | Potency [13] | Potency [14] | Potency [17] | Potency [19] | Potency [20]
